{
  "source": "ChEMBL document CHEMBL4513216",
  "about": "“Probing the Open Global Health Chemical Diversity Library for Multistage-Active Starting Points for Next-Generation Antimalarials” (ACS Infect Dis, 2020)",
  "note": "Hit rate of the full screen: of about 69,000 compounds, about 8,600 (12%) showed an effect of 50% or more. The list comes from a sample in which strong results are over-represented; it also holds similar structures and randomly drawn compounds.",
  "data": [
    {"tested_on": "Plasmodium berghei", "experiment": "Screen against P. berghei liver stage (PbLuc), transformed with Luciferase, at 10uM", "type": "functional, HepG2", "details": "tested at 10 uM", "units": {"INHIBITION": "%"}, "values": [
      {"molecule": "Cc1cc(C)n(C2CCCN(C(=O)Cc3ccc(C#N)cc3)C2)n1", "note": "(stereo not given)", "INHIBITION": 29.7},
      {"molecule": "Cc1cn2c(=O)c(-c3ccnc(N(C)C4CCCCC4)n3)cnc2s1", "INHIBITION": 90.1},
      {"molecule": "CC(O)CN1CCN(Cc2cccc(C(=O)N3CCCCC3)c2)CC1", "note": "(stereo not given)", "INHIBITION": 37.9},
      {"molecule": "Cc1cc(C)n(CC2CCCN2C(=O)c2ccc3[nH]c(=O)[nH]c3c2)n1", "note": "(stereo not given)", "INHIBITION": 16.3},
      {"molecule": "Cc1nc(C(C)(C)NC(=O)Nc2ccc(C#N)cc2)no1", "INHIBITION": 79.2},
      {"molecule": "COc1cccc2c(=O)n(C3CCCNC3)cnc12", "note": "(stereo not given)", "INHIBITION": 61},
      {"molecule": "NCC(=O)N1CCC(c2ccnc(Nc3cc(C(F)(F)F)ccn3)n2)C1", "note": "(stereo not given)", "INHIBITION": 19.3},
      {"molecule": "COc1ccc(C(=O)N(C)Cc2nnc3ccccn23)cc1", "INHIBITION": -35.7},
      {"molecule": "COc1ccc(CN(C)Cn2cc(C)n(-c3cc(C)on3)c2=O)cc1", "INHIBITION": 19.3},
      {"molecule": "CCC(C)NC(=O)c1nn(C)c(NC(=O)c2ccccc2OC)c1F", "note": "(stereo not given)", "INHIBITION": 19.3},
      {"molecule": "CNc1nc(CNC(=O)Nc2cccc(COCCOC(C)C)c2)cs1", "INHIBITION": 52.4},
      {"molecule": "O=C(NCc1ccc(CO)cc1)C1CCOc2ccccc2C1", "note": "(stereo not given)", "INHIBITION": 5.91},
      {"molecule": "O=C(CCC1CCN(C2CSCCSC2)CC1)NCC1CCCO1", "note": "(stereo not given)", "INHIBITION": 34.9},
      {"molecule": "NC(=O)c1cnn2c1NCC(CNCCCc1ccccc1)C2", "note": "(stereo not given)", "INHIBITION": 6.35},
      {"molecule": "Cc1c(O)oc(-c2ccc(Br)cc2)nc1=O", "INHIBITION": 55.5},
      {"molecule": "Oc1nnc(-c2cccs2)c2sc(N3CCCCC3)nc12", "INHIBITION": 54.3},
      {"molecule": "CN1CCOC(CNCc2csc(C3CCCC3)n2)C1", "note": "(stereo not given)", "INHIBITION": 45.1},
      {"molecule": "Cc1cc(C)n2c(CCCNS(=O)(=O)c3ccccc3)nnc2n1", "INHIBITION": 34.6},
      {"molecule": "Cc1nn(C)cc1NC(=O)CN1CCN(C2CCCC2)C(=O)C1", "INHIBITION": 19.35},
      {"molecule": "CN1CCOCC12CCN(C(=O)C1CCC1)CC2", "INHIBITION": 22.3},
      {"molecule": "CN1CC2(CCN(C(=O)c3ccc(-n4cnnc4)cc3Cl)CC2)OC1=O", "INHIBITION": -6.01},
      {"molecule": "CC(NC(=O)CSCC(N)=O)c1ccc(Oc2ccccc2)cc1", "note": "(stereo not given)", "INHIBITION": 1.86},
      {"molecule": "O=C(c1ccc(Cl)cc1)N1CCC(N2CCOC2=O)CC1", "INHIBITION": 41.6},
      {"molecule": "Cc1noc([C@H]2COC[C@H]3CN(C(=O)Cc4ccccc4F)C[C@H]32)n1", "INHIBITION": 12.7},
      {"molecule": "COc1ccc(C2=CCN(C(=O)C3CCC3)CC2)cc1", "INHIBITION": -6.44},
      {"molecule": "Cc1cnn(CC2CCN(CC(O)COc3ccccc3)CC2)c1", "note": "(stereo not given)", "INHIBITION": 14.5},
      {"molecule": "Cc1[nH]ncc1C(=O)N1CCCN(Cc2nccn2C(C)C)CC1", "INHIBITION": 53.65},
      {"molecule": "Nc1ccc(-c2cnc(C3CCCN3)cn2)cn1", "note": "(stereo not given)", "INHIBITION": -4.175},
      {"molecule": "Cc1cnn(C2CCCN(C(=O)c3cc(Cl)c4c(c3)OCO4)C2)c1", "note": "(stereo not given)", "INHIBITION": 37.9},
      {"molecule": "CNC(=O)Cc1csc(NC(=O)C2CSCCC(=O)N2)n1", "note": "(stereo not given)", "INHIBITION": 50.2},
      {"molecule": "O=C(c1cccnc1)N1CCC[C@]2(C[C@H](Oc3ncccc3F)CO2)C1", "INHIBITION": -7.59},
      {"molecule": "COC(=O)c1cccc(C2CNCCN2C)c1", "note": "(stereo not given)", "INHIBITION": 32.7},
      {"molecule": "CCC(CO)N(Cc1ccsc1)Cc1cccc(O)c1", "note": "(stereo not given)", "INHIBITION": -60.8},
      {"molecule": "Cc1cc(C)c(CNC(=O)NCc2ccc(F)cc2)c(=O)[nH]1", "INHIBITION": 27.6},
      {"molecule": "O=C(C1CCC2(CCN(c3nncs3)CC2)CO1)N1CCCC1", "note": "(stereo not given)", "INHIBITION": 57.1},
      {"molecule": "Cc1nn(C)c(C)c1C1CCCN1Cc1nc(C)c2ccccc2n1", "note": "(stereo not given)", "INHIBITION": 12.7},
      {"molecule": "Cc1cc(-c2cnc(NC3CCCC3)nc2-c2ccoc2)on1", "INHIBITION": 41.2},
      {"molecule": "CCN1CCCC1CNCc1cc2cc(OC)ccc2[nH]c1=O", "note": "(stereo not given)", "INHIBITION": 72.2},
      {"molecule": "CC(C)CN1CCC2(CC1)CC(NS(C)(=O)=O)c1ccccc1O2", "note": "(stereo not given)", "INHIBITION": 6.55},
      {"molecule": "COc1ccnc(N2CCN(C(=O)c3cc(C4CC4)[nH]n3)CC2)n1", "INHIBITION": 25.1}
    ]}
  ]
}
